“And” between values parts separate entries of the source, which are not always exact repeats. Identical values can stand only once. Results filed as inconclusive are left out. A call without a number means that no potency is given here. Some compounds were tested as several samples or in several runs, with calls that do not always agree. The source made the active and inactive calls. Unless noted, calls come from the whole dose curve; as a rule, active = well fitted curve in the direction sought with a large enough effect in the repeat runs; inconclusive = weak or mixed curves; inactive = no such curve, though single readings can be large; an effect the other way counts as inactive or inconclusive.
What was measured:
[1] = Caspase-3/7 induction in CHO-K1 cells by small molecules, qHTS assay (AID 1346980); note: nearly all actives have a fitted effect of over 15% in size
Summary of the method: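 Wild-type CHO-K1 cells exposed to compounds for 17hr at 37 C, 5% CO2. Caspase-3/7 activity then measured by Caspase-Glo 3/7 luminescence after 30min at room temperature.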

[2] = Caspase-3/7 induction in HepG2 cells by small molecules, qHTS cell viability counter screen (AID 1346981); note: nearly all actives have a fitted effect of over 30% in size; note: potency is the fitted concentration of half-maximal effect
Summary of the method: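 CellTiter-Fluor fluorescence measured viability in the same wells used for Caspase-Glo 3/7. HepG2 (wild type) at 2,000 cells/well were pre-incubated 5 hr, dosed, and given reagent at 16 hr, with 1 hr further at 37C.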

[3] = molecular target: Nuclear receptor subfamily 1 group I member 2 (Rattus norvegicus) (UniProt Q9R1A7); experiment: Rat pregnane X receptor (rPXR) activation by small molecules, qHTS assay (AID 1346983); details: rPXR luciferase reporter cells, One-Glo luminescence, 24 h; stronger effect = higher value; note: nearly all actives have a fitted effect of over 20% in size
Summary of the method: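 Cell-based rPXR activation assay: rPXR cells, 2,000 per well, rested 5hr at 37 C, then exposed to compounds in DMSO for 24 hr at 37 C. Luciferase activity read by One-Glo luminescence after 30 min at room temperature.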

[4] = molecular target: Cytochrome P450 1A2 (Homo sapiens) (UniProt P05177); experiment: Cytochrome P450 Family 1 Subfamily A Member 2 (CYP1A2) small molecule antagonists: luciferase reporter qHTS assay (AID 1671199); note: nearly all actives have a fitted effect of over 50% in size; note: potency is the fitted concentration of half-maximal effect
Summary of the method: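 Luminescence from luciferin formed by CYP1A2 from a proluciferin substrate, read 20 min after detection reagent. Compound was pre-incubated 10 min with enzyme-substrate, and reaction started with NADPH regeneration solution for 1 h at room temperature; furafylline control.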

[5] = molecular target: Cytochrome P450 3A4 (Homo sapiens) (UniProt P08684); experiment: Cytochrome P450 Family 3 Subfamily A Member 4 (CYP3A4) small molecule antagonists: luciferase reporter qHTS assay (AID 1671201); note: nearly all actives have a fitted effect of over 50% in size; note: potency is the fitted concentration of half-maximal effect
Summary of the method: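 CYP3A4 activity was followed with a P450-Glo proluciferin substrate. Test compounds in DMSO were preincubated 10 min; NADPH regeneration then ran 1 h, and light output was read 20 min after detection reagent.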

[6] = molecular target: Nuclear receptor subfamily 1 group I member 2 (Homo sapiens) (UniProt O75469); experiment: Human pregnane X receptor (PXR) small molecule agonists, qHTS assay (AID 1346982); note: nearly all actives have a fitted effect of over 35% in size; note: potency is the fitted concentration of half-maximal effect
Summary of the method: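 Agonist mode: luminescence from ONE-Glo after 24 h compound exposure at 37C in HepG2 cells carrying hPXR-responsive CYP3A4 luciferase, plated in charcoal-stripped serum medium 5 h beforehand.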

[7] = molecular target: Acetylcholinesterase (Homo sapiens) (UniProt P22303); experiment: Acetylcholinesterase (AChE) small molecule antagonists: enzyme-based qHTS assay (AID 1347397; calls by dose curve; note: nearly all actives have a fitted effect of over 55% in size; note: potency is the fitted concentration of half-maximal effect); details: Potency: AChE enzyme activity inhibition
Summary of the method: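 In this quantitative HTS, compounds from the Tox21 10K collection were preincubated 30 min at ambient temperature with recombinant human AChE dispensed at 50 mU/mL. Hydrolysis of acetylthiocholine was then followed for 10 min by DTNB colour development.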

[8] = molecular target: Acetylcholinesterase (Homo sapiens) (UniProt P22303); experiment: Acetylcholinesterase (AChE) small molecule antagonists: enzyme-based qHTS assay with human liver microsomes (AID 1347399; calls by dose curve; note: nearly all actives have a fitted effect of over 60% in size; note: potency is the fitted concentration of half-maximal effect); details: Potency: qHTS inhibition
Summary of the method: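 Recombinant human AChE (50 mU/mL in the enzyme mix) and human liver microsomes (0.25 mg/mL final) were preincubated with compound and NADPH (0.25 mg/mL final) for 30 min at 37 C. Acetylthiocholine/DTNB was then added; thiocholine was read colorimetrically after 10 min at room temperature.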

[9] = molecular target: Cytochrome P450 2D6 (Homo sapiens) (UniProt P10635); experiment: Cytochrome P450 Family 2 Subfamily D Member 6 (CYP2D6) small molecule antagonists: luciferase reporter qHTS assay (AID 1671196); note: nearly all actives have a fitted effect of over 50% in size; note: potency is the fitted concentration of half-maximal effect
Summary of the method: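 CYP2D6 activity was followed as luminescence from its luciferin product after a 1 h NADPH-driven reaction at room temperature. Enzyme-substrate mix and compound were pre-incubated for 10 min, and the signal was read 20 min after adding detection reagent.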

[10] = molecular target: Cytochrome P450 2C19 (Homo sapiens) (UniProt P33261); experiment: Cytochrome P450 Family 2 Subfamily C Member 19 (CYP2C19) small molecule antagonists: luciferase reporter qHTS assay (AID 1671197); note: nearly all actives have a fitted effect of over 65% in size; note: potency is the fitted concentration of half-maximal effect
Summary of the method: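 Relative luminescence units recorded 20 min after the detection reagent stopped a 1 h, 37C CYP2C19 reaction on proluciferin substrate, which was started by NADPH regeneration following 10 min room-temperature compound preincubation; ketoconazole positive control.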

[11] = molecular target: Cytochrome P450 2C9 (Homo sapiens) (UniProt P11712); experiment: Cytochrome P450 Family 2 Subfamily C Member 9 (CYP2C9) small molecule antagonists: luciferase reporter qHTS assay (AID 1671198); note: nearly all actives have a fitted effect of over 50% in size; note: potency is the fitted concentration of half-maximal effect
Summary of the method: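 P450-Glo proluciferin substrate with CYP2C9 enzyme; 10 min RT preincubation, then NADPH regeneration 1 h at 37C; luciferin detection reagent 20 min RT, luminescence in relative luminescence units.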

[12] = molecular target: Voltage-gated inwardly rectifying potassium channel KCNH2 (Homo sapiens) (UniProt Q12809); experiment: Human Ether-a-go-go-Related Gene (hERG) channel small molecule antagonists: fluorescence cell-based qHTS assay (AID 1671200)
Summary of the method: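 In this thallium-flux screen, overnight-cultured U2OS cells bearing the channel are dye-loaded in darkness for an hour, rested 10 min at room temperature, and then monitored kinetically at 480/540 nm for two minutes post-stimulus.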

[13] = molecular target: Acetylcholinesterase (Homo sapiens) (UniProt P22303); experiment: Acetylcholinesterase (AChE) small molecule antagonists: fluorescence cell-based qHTS assay (AID 1347398; calls by dose curve; note: nearly all actives have a fitted effect of over 50% in size); details: Potency: AChE activity
Summary of the method: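 Cells (SH-SY5Y) attached overnight, were dosed with compound or DMSO vehicle for 30 min at 37 C, and then incubated 40 min at room temperature with acetylthiocholine and Thiolite Green; green fluorescence indexed AChE activity.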

[14] = molecular target: Acetylcholinesterase (Homo sapiens) (UniProt P22303); experiment: Acetylcholinesterase (AChE) small molecule antagonists: colormetric cell-based qHTS assay (AID 1347395; calls by dose curve; note: nearly all actives have a fitted effect of over 30% in size; note: potency is the fitted concentration of half-maximal effect)
Summary of the method: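 After overnight attachment at 37 C, SH-SY5Y cells get 30 min compound exposure; detection cocktail (acetylthiocholine, DTNB) then incubates 90 min at 37 C, and absorbance reflects AChE-generated thiocholine.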

Cytochrome P450 1A2 (Homo sapiens), sequence (P05177 whole entry, looked up): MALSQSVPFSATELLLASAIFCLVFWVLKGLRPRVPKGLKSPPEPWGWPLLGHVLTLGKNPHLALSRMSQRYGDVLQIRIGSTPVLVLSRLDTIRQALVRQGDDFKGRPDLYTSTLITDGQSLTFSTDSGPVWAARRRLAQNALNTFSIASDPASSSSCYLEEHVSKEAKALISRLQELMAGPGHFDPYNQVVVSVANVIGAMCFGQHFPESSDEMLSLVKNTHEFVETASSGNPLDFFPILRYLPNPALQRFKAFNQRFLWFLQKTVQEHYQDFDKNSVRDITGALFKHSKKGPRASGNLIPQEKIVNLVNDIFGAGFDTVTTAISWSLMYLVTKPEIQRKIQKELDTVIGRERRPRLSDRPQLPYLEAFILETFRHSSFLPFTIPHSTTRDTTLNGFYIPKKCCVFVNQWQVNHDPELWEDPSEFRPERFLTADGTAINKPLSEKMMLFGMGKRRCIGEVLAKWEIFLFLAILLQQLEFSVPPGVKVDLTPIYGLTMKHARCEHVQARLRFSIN
Cytochrome P450 2D6 (Homo sapiens), sequence (P10635 whole entry, looked up): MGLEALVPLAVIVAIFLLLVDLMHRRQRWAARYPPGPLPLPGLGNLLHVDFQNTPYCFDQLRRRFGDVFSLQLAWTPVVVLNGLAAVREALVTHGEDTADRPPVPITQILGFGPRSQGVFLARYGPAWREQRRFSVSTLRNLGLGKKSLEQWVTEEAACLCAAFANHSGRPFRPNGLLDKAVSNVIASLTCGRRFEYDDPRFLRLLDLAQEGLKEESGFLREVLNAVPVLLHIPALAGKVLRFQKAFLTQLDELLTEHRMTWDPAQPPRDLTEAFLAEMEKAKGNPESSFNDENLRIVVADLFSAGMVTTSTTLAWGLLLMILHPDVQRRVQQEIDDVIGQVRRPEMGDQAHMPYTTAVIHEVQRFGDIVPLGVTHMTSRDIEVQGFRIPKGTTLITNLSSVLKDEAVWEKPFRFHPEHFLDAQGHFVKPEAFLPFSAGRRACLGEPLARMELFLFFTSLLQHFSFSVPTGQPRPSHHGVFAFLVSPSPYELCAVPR
Cytochrome P450 3A4 (Homo sapiens), sequence (P08684 whole entry, looked up): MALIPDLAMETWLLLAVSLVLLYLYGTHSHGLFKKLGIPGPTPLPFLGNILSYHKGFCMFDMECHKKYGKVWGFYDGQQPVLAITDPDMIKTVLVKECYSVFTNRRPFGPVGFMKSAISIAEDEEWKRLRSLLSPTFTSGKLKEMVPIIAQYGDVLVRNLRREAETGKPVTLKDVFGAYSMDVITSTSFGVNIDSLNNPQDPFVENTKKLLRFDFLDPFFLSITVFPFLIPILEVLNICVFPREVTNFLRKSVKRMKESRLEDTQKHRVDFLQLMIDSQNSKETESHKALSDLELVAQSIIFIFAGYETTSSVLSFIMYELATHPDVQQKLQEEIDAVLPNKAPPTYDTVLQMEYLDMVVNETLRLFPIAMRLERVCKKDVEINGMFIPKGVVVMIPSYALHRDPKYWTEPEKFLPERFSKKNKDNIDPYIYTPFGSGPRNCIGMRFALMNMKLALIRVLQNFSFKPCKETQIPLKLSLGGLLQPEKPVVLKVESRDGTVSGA
Nuclear receptor subfamily 1 group I member 2 (Homo sapiens), sequence (O75469 whole entry, looked up): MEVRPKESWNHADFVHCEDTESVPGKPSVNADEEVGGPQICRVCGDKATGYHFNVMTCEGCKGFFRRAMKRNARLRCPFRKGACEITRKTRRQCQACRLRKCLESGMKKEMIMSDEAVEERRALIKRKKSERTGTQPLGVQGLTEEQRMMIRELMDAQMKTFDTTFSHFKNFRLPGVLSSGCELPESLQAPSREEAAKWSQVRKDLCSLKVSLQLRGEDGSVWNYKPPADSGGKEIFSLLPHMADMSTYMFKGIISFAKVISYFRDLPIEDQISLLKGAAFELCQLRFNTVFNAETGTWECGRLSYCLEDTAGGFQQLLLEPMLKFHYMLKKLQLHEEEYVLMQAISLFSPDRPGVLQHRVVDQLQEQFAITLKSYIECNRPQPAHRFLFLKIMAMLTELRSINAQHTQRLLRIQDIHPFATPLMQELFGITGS
Acetylcholinesterase (Homo sapiens), sequence (P22303 whole entry, looked up): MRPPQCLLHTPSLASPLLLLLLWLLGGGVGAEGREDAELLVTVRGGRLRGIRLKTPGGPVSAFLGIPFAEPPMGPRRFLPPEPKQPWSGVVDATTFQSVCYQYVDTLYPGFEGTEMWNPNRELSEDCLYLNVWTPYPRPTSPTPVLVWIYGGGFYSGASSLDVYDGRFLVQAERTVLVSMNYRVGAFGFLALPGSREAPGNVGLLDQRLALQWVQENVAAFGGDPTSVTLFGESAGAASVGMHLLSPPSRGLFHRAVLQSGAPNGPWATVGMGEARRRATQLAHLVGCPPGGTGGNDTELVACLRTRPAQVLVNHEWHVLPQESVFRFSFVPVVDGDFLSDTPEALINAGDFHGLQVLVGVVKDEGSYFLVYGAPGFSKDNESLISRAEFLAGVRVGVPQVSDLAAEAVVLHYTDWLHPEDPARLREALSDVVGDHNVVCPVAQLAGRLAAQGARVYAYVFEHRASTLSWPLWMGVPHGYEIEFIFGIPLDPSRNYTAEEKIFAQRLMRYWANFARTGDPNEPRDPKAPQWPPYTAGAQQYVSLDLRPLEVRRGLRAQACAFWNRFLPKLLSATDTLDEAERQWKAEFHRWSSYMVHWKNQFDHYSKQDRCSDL
Voltage-gated inwardly rectifying potassium channel KCNH2 (Homo sapiens), sequence (Q12809 whole entry, looked up): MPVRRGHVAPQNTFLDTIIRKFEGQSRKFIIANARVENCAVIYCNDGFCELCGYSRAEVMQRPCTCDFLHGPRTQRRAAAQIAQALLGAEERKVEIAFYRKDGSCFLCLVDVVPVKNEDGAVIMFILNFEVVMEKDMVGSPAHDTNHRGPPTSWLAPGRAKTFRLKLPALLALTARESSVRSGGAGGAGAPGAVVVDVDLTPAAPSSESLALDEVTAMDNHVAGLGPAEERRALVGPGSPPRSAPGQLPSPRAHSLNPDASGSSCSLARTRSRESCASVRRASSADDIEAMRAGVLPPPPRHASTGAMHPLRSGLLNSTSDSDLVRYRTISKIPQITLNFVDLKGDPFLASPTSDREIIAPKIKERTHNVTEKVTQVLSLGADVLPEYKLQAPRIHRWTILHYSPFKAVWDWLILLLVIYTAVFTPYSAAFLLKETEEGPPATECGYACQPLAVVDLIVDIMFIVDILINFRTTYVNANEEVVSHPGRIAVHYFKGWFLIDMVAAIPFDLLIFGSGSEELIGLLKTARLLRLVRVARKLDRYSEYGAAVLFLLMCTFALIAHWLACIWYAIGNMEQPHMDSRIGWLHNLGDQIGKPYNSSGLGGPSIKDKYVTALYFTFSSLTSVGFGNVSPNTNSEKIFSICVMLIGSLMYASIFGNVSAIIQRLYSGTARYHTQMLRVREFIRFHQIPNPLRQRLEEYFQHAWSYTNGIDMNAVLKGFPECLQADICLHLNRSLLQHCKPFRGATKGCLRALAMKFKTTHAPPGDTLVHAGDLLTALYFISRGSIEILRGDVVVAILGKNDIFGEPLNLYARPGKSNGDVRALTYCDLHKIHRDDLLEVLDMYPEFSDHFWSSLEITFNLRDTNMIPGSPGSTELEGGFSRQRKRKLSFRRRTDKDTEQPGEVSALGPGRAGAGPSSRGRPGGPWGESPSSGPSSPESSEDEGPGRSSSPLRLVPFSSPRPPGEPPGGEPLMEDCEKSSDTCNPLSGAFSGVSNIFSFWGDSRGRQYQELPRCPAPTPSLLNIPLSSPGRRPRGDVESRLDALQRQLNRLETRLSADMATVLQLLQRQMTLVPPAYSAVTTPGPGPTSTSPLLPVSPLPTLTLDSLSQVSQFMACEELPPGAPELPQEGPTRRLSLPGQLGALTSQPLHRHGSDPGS
Cytochrome P450 2C19 (Homo sapiens), sequence (P33261 whole entry, looked up): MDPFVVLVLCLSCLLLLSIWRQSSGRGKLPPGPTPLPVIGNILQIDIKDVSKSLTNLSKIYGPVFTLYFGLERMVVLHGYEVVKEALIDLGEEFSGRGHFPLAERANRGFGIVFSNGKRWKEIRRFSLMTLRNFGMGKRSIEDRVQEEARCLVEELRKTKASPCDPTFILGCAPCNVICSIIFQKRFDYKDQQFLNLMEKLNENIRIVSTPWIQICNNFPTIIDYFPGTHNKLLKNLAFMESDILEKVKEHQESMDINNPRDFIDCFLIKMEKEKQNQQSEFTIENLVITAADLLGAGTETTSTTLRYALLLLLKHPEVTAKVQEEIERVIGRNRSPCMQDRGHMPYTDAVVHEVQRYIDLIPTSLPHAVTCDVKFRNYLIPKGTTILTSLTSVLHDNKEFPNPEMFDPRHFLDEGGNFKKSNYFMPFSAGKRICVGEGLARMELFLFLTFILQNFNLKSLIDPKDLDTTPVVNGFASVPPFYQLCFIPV
Cytochrome P450 2C9 (Homo sapiens), sequence (P11712 whole entry, looked up): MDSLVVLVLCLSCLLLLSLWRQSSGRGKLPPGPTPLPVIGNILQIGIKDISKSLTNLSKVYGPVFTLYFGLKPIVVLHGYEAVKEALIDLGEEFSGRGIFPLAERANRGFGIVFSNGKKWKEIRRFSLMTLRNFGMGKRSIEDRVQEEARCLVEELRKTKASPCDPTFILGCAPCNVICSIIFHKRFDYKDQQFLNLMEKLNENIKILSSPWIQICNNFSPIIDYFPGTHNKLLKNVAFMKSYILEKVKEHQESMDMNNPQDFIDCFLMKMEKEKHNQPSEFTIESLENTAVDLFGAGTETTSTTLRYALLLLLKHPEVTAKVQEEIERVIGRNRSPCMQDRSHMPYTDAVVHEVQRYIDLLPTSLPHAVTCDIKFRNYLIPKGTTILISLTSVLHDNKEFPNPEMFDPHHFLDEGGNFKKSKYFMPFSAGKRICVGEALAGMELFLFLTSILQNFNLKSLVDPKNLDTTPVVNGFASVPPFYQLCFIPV

Structure (SMILES) | outcome [1] | Potency [2] | max activation [3] | Potency [4] | Potency [5] | Potency [6] | Potency [7] | Potency [8] | Potency [9] | Potency [10] | Potency [11] | Potency [12] | Potency [13] | Potency [14]
CC(NC(C)(C)C)C(=O)c1cccc(Cl)c1 (stereo not given) | inactive | inactive | -1.59% (inactive) | inactive | inactive |  |  |  |  |  |  |  |  | 
O=NN1CCCC1 | inactive | inactive |  | 33.2 µM (active) and inactive | inactive | inactive | inactive | inactive | inactive | 33.2 µM (active) and inactive | inactive | inactive |  | 
CC(C)(C)OOC(=O)c1ccccc1 | inactive | inactive |  | inactive | inactive | inactive | inactive | inactive | inactive | inactive | inactive |  | inactive | 
C#CC(C)(C)NC(=O)c1cc(Cl)cc(Cl)c1 | inactive | inactive |  | 5.07 µM (active) and 15.9 µM (active) | 20.2 µM (active) and 35.6 µM (active) | 49 µM (active) and 30.6 µM (active) | inactive | inactive | inactive | 8.04 µM (active) and 39.9 µM (active) |  |  |  | inactive
C=CC(N)=O | inactive | inactive |  | 35.7 µM (active) and inactive |  | inactive |  |  |  |  | inactive |  |  | 
CCN(CC)CCO | inactive | inactive |  | inactive and 31.7 µM (active) | inactive | inactive | inactive | inactive | inactive | inactive |  | inactive |  | 
CN=C=S | inactive | inactive |  | 40.3 µM (active) | inactive | 30.9 µM (active) and inactive | inactive | inactive | inactive | 80.4 µM (active) and inactive |  | inactive |  | 
CON(C)C(=O)Nc1ccc(Cl)c(Cl)c1 | inactive | inactive |  | 1.42 µM (active) and 3.17 µM (active) | inactive | 61.4 µM (active) and 54.5 µM (active) | inactive | inactive | inactive | 16 µM (active) and 39.9 µM (active) |  | inactive | inactive | 
COC(=O)NC(=S)Nc1ccccc1NC(=S)NC(=O)OC | inactive | inactive |  | 31.7 µM (active) |  | 61.1 µM (active) and 48.6 µM (active) | inactive | inactive | inactive | 63.3 µM (active) and 22.4 µM (active) | 39.9 µM (active) | inactive | inactive | 
CC(Oc1ccc(Cl)cc1Cl)C(=O)O (stereo not given) | inactive | inactive |  | inactive | inactive | inactive | inactive | inactive | inactive | 35.7 µM (active) | 35.7 µM (active) and 71 µM (active) |  | inactive | 
c1ccc(-c2ccccc2)cc1 | inactive | inactive |  | inactive | inactive | inactive | inactive | inactive | inactive | inactive |  | inactive | inactive | 
COC(=O)NS(=O)(=O)c1ccc(N)cc1 | inactive | inactive |  | inactive | inactive | inactive | inactive | inactive | inactive | 71.3 µM (active) and inactive |  | inactive | inactive | 
CCCCN(CCCC)SN(C)C(=O)Oc1cccc2c1OC(C)(C)C2 | inactive | inactive |  | 36.2 µM (active) and 39.9 µM (active) | 14.4 µM (active) and 12.6 µM (active) | 62.1 µM (active) and inactive | 57.3 nM (active) and 894 nM (active) | 573 nM (active) and 3.56 µM (active) | 28.7 µM (active) and 35.6 µM (active) | 36.2 µM (active) and 71 µM (active) |  |  |  | 809 nM (active) and 159 nM (active)
Nc1c(Cl)c(Cl)nc(C(=O)O)c1Cl | inactive | inactive |  | 39.5 µM (active) and inactive | inactive | 56.1 µM (active) and inactive | inactive | inactive | inactive | inactive and 8.22 µM (active) | inactive and 65.3 µM (active) |  |  | 
Cc1cc(Cl)ccc1O | inactive | inactive |  | 30.8 µM (active) and 31.7 µM (active) | inactive | inactive | inactive | inactive | 19.4 µM (active) and 12.6 µM (active) |  |  |  | inactive | 
CCN(CC)c1ccccc1 | inactive | inactive |  | inactive | inactive | inactive | inactive | inactive | inactive | inactive | inactive and 71 µM (active) |  |  | 
C#CCN(C)[C@H](C)Cc1ccccc1 |  | inactive | -1.33% (inactive) | 17.8 µM (active) and inactive | inactive | inactive | inactive | inactive | 12.6 µM (active) and 17.4 µM (active) |  | inactive | inactive | inactive | inactive
COCCl | inactive | 35.7 µM (active) and inactive |  | 20.1 µM (active) | inactive | 56.6 µM (active) and inactive | inactive | inactive | inactive | 33 µM (active) and 22.6 µM (active) | inactive | inactive |  | 
c1ccc2c(c1)oc1ccccc12 | inactive | inactive |  | inactive and 10 µM (active) | inactive | inactive | inactive | inactive | inactive | 40.5 µM (active) | 36.1 µM (active) and inactive |  | inactive | 

Source: PubChem BioAssay (Tox21)
